Compound activity (PubChem BioAssay)
This is one part of a sample in which hits are shown more often than they occur.
Tb PYK inh: inhibitors of Trypanosoma brucei pyruvate kinase. TbPYK enzyme, Kinase-Glo Plus ATP luminescence, 45 min. AID 624173. actives 0.12% (n = 410,000). Potency, µM (doses to about 76.8 µM), most hits filed as inhibitors. Q57TT1; also: nearly all actives have a fitted effect of over 50% in size
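Readout: single end-point luminescence (Kinase-Glo Plus, 10 min). Reaction conditions were TbPYK/substrate plus 130 uM ADP, 45 min at RT, pH 7.2 TEA buffer. No-enzyme wells served as controls, and data were normalized before concentration-response fitting.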
Giardia FBPA inh: blocks Giardia fructose-bisphosphate aldolase activity; purified Giardia FBPA; Potency, µM (top dose mostly 59.6 µM), actives largely listed as inhibitors; actives 0.71% (n = 290,000); AID 2451; also: nearly all actives have a fitted effect of over 55% in size
Target sequence (A8B2U2 whole entry, looked up): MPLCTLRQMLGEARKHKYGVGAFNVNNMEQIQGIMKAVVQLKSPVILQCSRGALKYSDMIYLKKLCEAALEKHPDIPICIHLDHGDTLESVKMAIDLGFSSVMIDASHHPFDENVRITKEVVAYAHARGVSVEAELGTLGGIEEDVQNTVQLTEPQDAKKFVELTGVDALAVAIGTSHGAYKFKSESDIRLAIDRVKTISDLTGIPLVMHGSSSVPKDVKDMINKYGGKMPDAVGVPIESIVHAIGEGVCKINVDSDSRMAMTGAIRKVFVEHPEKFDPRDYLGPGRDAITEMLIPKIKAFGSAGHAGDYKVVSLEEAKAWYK
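Giardia FBPA (40 nM reagent) was preincubated 10 min at RT with compound (up to 57.5 uM final), then substrate plus GAPDH/TPI/NAD/arsenate coupling system with diaphorase/resazurin was added; resorufin fluorescence (525/598 nm) was read after 20 min.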
Cycloheximide cs: counter-screen for Shiga toxin inhibitors: cycloheximide protein synthesis inhibition | actives 12% (n = 300,000) | max response, % | cell reporter, cycloheximide protein synthesis inhibition counterscreen; in the data active = max response mostly above about 13%, no sharp cut-off; inactive = mostly below about 14%; also: read at 38.3 µM for the half of the compounds with a filed dose
Shiga inhibitor: inhibitors of Shiga toxin in Vero cells | Vero cells, Shiga toxin protein synthesis inhibition reporter | inhibition, % at 38.7 µM | actives 9.2% (n = 290,000); in the data active = inhibition mostly above about 28%, no sharp cut-off; inactive = mostly below about 43%
LmPK inh: LmPK (Leishmania mexicana) enzyme inhibition; Q27686; purified LmPK, Kinase-Glo ATP luminescence, 1 h; Potency, µM (highest dose often 57.5 µM), hits mostly inhibitors; actives 0.37% (n = 290,000); AID 1721
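0.1 nM LmPK, 0.5 mM PEP, 0.1 mM ADP; 50 mM imidazole pH 7.2, 7 mM MgCl2, 50 mM KCl; 1 h RT. Kinase-Glo luminescence readout, normalized to no-enzyme (full inhibition) and uninhibited wells.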
Sm TGR block: S. mansoni TGR enzyme inhibition; purified TGR, DTNB reduction, TNB absorbance 405 nm; Potency, µM (top dose mostly 114 µM), most hits filed as inhibitors; actives 3% (n = 360,000); also: nearly all actives have a fitted effect of over 60% in size
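TGR 20 nM + NADPH 100 uM (dispensed conc.), cpd preinc 15 min RT; start with NADPH (500 uM addition) then DTNB (15 mM addition). Kinetic TNB absorbance, 405 nm filter. Four-parameter Hill fit across titration.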
Numbers stand for hits; – = inactive; ? = inconclusive; · = no result shown; + = active, no number. Unless noted, calls follow the shape of the dose curve; as a rule, active = well fitted curve in the direction sought with a large enough effect; inconclusive = small, poorly fitted or top-dose-only effect, or another doubt; inactive = no such curve, though single readings can be large; an effect the other way counts as inactive or inconclusive.

SMILES	Tb PYK inh	Giardia FBPA inh	Cycloheximide cs	Shiga inhibitor	LmPK inh	Sm TGR block
C=CCn1c(SCC(=O)c2ccc(Br)cc2)nnc1C(CC(C)C)NC(=O)c1cccs1 (stereo not drawn)	–	–	–	–	–	–
COc1cc(/C=N/NC(=O)Nc2cccc3nsnc23)cc(OC)c1OC	–	–	–	–	–	–
O=C(O)c1cccc(NC(=S)N/N=C/c2ccccc2OCc2cccc(Br)c2)c1	–	–	–	–	–	–
O=C(NNC(=S)NC1CCCCC1)c1cccs1	–	–	–	–	–	–
CCOC(=O)c1ccc(NC(=O)c2ccco2)cc1	–	–	42	107	–	–
O=C(Nc1cccc(F)c1)N1CC[C@@]2(CCCNC2)C1	–	–	·	·	·	·
CC1CCCN(c2ccc(C(=O)NCc3cccs3)cn2)C1 (stereo not drawn)	–	–	45	+	–	–
COc1cccc(COc2ccc3c(C)cc(=O)oc3c2)c1	–	–	31	79	–	–
CCCCOC(=O)/C(=C/C=C/c1ccccc1)NC(=O)c1ccccc1	–	–	49	–	–	–
O=C(CCN1C(=O)c2ccccc2C1=O)C1=NN[C@@H]2C(=O)N(c3ccc4c(c3)OCO4)C(=O)[C@H]12	–	–	–	–	–	25.1µM
COc1cc(OC)c(C(=O)Nc2cccc(C(C)=O)c2)cc1OC	–	–	19	–	–	–
COc1cccc(CN2CCSCC2)c1	–	?	–	–	–	–
O=C(Nc1ccc(Cl)cc1)NC1CCCCC1Cc1ccco1 (stereo not drawn)	–	–	–	–	–	–
CS(=O)(=O)c1ccc(N)c(SSc2cc(S(C)(=O)=O)ccc2N)c1	3.55µM	·	·	·	·	–
Cc1ccc(/C=N/Nc2ncc(Cl)cc2Cl)s1	–	–	34	–	–	–
CC1CN(CC(=O)Nc2nc3ccccc3s2)CC(C)O1 (stereo not drawn)	–	?	12	–	–	–
Clc1ccc(-n2cnnn2)cc1	–	–	–	–	–	–
CC1(c2ccccc2)NC(=O)N(CC(=O)Nc2ccc(N3CCOCC3)cc2)C1=O (stereo not drawn)	–	·	·	·	·	·
COc1cccc(NC(CNS(=O)(=O)c2ccc(Cl)cc2)c2ccccc2)c1 (stereo not drawn)	–	·	·	·	·	–
CNC(=S)Nc1cc2oc3ccccc3c2cc1OC	–	–	–	–	–	–
COc1ccc(Nc2nnc(SCC3CCCO3)s2)cc1 (stereo not drawn)	–	–	24	–	–	–
O=C(CSc1nnc(-c2ccccc2F)o1)Nc1ccccc1Cl	–	·	·	·	·	–
COc1ccccc1NC(=O)c1oc2ccccc2c1NC(=O)COc1cccc(C)c1	–	·	·	·	·	–
O=C(Nc1ccccc1)O/N=C/c1ccncc1	–	–	17	–	–	–
Cc1ccc(-c2cc(C(=O)OCC(=O)c3ccccc3)c3cccc(Cl)c3n2)cc1	–	·	·	·	·	–
SMILES	Tb PYK inh	Giardia FBPA inh	Cycloheximide cs	Shiga inhibitor	LmPK inh	Sm TGR block
O=C(CCNS(=O)(=O)c1ccc(Cl)cc1)OCC(=O)N1CCN(C(=O)c2ccco2)CC1	–	·	·	·	·	–
Cc1ccc(/C=N/NC(=O)c2cccnc2)o1	–	–	–	–	–	–
COc1cccc(C2CC(c3cccs3)=NN2C(=O)CCC(=O)O)c1OC (stereo not drawn)	–	–	11	–	–	–
c1ccc2c(c1)CSc1ccccc1N2	–	·	·	·	·	·
CCOC(=O)Cc1c(C)nc2cc(-c3ccc(C)cc3)[nH]n2c1=O	–	–	15.2	–	–	–
C/C(=N\NC(=O)c1cccs1)C(C)(C)C	–	–	70.5	57.0	–	–
Cc1nn(-c2nnc(NC3CCCCC3)nn2)c(C)c1Br	–	–	47	+	–	–
CCOC(=O)c1ccc(NC(=O)CSCc2ccco2)cc1	–	–	13	32	–	?
c1ccc(CSc2nnc(-c3cccs3)o2)cc1	–	–	46	101	–	–
CC(CC(=O)N1CCN(c2ccc(C(F)(F)F)cn2)CC1)n1ccnc1 (stereo not drawn)	–	–	–	–	–	–
Nc1ncnc(Nc2ccccc2Cl)n1	–	–	16.7	–	–	–
O=c1oc2ccc(F)cc2cc1-c1nc(-c2cccs2)no1	–	·	·	·	·	–
COC(=O)c1cc2oc3ccccc3c2n1Cc1c(C)cc(C)cc1C	–	·	·	·	·	–
COCCCNC(=O)CC1C[C@H](C(=O)N2CCOCC2)[C@@]2(C)c3[nH]c4ccc(OC)cc4c3CCN2C1=O (stereo partly drawn)	–	·	·	·	·	·
O=C(Nc1ccc(N2CCCCC2)cc1)c1cccnc1	–	–	22	129	–	–
CCCNC(=O)COC(=O)/C=C/c1ccco1	–	–	–	–	–	44.7µM
CC1CN(C(=O)Nc2ccc(F)cc2F)CC(C)O1 (stereo not drawn)	–	–	–	–	–	–
N#CCC(=O)N/N=C\c1cccc(OC/C=C/c2ccccc2)c1	–	·	53	122	–	–
CCOc1ccc(-n2c(-c3ccco3)n[nH]c2=S)cc1	?	–	–	–	?	–
COc1ccccc1-c1cc(C(=O)NCc2ccc(F)cc2)no1	–	–	–	–	–	–
COc1ccc(NC(=O)c2ccc3nc[nH]c3c2)c(OC)c1	–	–	–	–	–	–
Cc1ccc(O)c(-c2cc(C(F)(F)C(F)F)[nH]n2)c1	–	–	18.6	–	–	–
C=CCNC(=S)N/N=C/c1cn(C)c2ccccc12	–	–	21	–	–	?
COc1cccc(C2CCCN2Cc2nc(-c3sccc3C)oc2C)c1 (stereo not drawn)	–	–	–	–	–	?
Nn1c(Cc2ccccc2)n[nH]c1=S	–	–	18	–	–	–
SMILES	Tb PYK inh	Giardia FBPA inh	Cycloheximide cs	Shiga inhibitor	LmPK inh	Sm TGR block
Cc1ccccc1CNC(=O)C(C)n1nc(C)n2c(cc3occc32)c1=O (stereo not drawn)	–	·	·	·	·	–
CCOC(=O)c1ccc(N2Cc3ccccc3C2=NC(=O)c2cccc([N+](=O)[O-])c2)cc1	–	·	·	·	·	·
O=C(COC(=O)c1cccs1)NC1CCCCC1	–	–	42.6	94.3	–	–
CC1(C)SC(=S)N(/N=C/c2ccccc2O)C1N(O)C(=O)Nc1ccccc1 (stereo not drawn)	–	–	21	52	–	–
COc1ccc(NC(=S)N/N=C/c2cccn2Cc2ccccc2F)cc1	–	–	–	–	–	–
CC1(C)CC(=O)C2=C(C1)OC1=C(C(=O)CC(C)(C)C1)C2c1ccc(O)cc1O	40µM	–	–	–	–	22µM
COc1ccc(/C=C/C(=O)c2cc3cccc(OC)c3oc2=O)cc1	–	–	–	–	–	–
